This passage reports growth inhibition results from PubChem BioAssay (NCI).

Compounds without any hit were thinned out: in the full panel of roughly 79,000, 15% have a hit. Values without a mark were called inactive. Activity calls are given as the source filed them. No stated cut-off is given here; in the data, active means growth inhibition above about 70%; inactive means the rest.

Assay [1] in a line: NCI Yeast Anticancer Drug Screen. Data for the rad50 strain (AID 155).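 Further: 0% = growth of vehicle-only cultures of the same strain.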 The settings on record: S. cerevisiae rad50 strain growth inhibition, active compounds read high. In outline: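 Growth of the mutant yeast was measured after compound exposure and referenced to vehicle-treated cultures.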
Assay [2] is described as follows: NCI Yeast Anticancer Drug Screen. Data for the mec2-1 strain (AID 157). The settings on record: S. cerevisiae mec2-1 strain, active compounds read high. In outline: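 Growth inhibition is read against vehicle-treated controls after compound exposure of the mec2-1 yeast strain, which is defective in DNA damage repair or cell cycle control.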
Assay [3] in a line: NCI Yeast Anticancer Drug Screen. Data for the sgs1 mgt1 strain (AID 161).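 Further: 0% = growth of cultures given vehicle only.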 The conditions noted are these: S. cerevisiae sgs1 mgt1 strain, active compounds read high. In outline: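 This yeast growth screen uses a strain with defined DNA-repair lesions; compound-treated growth is compared with vehicle-treated growth.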
Assay [4] is described as follows: NCI Yeast Anticancer Drug Screen. Data for the cln2 rad14 strain (AID 165).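 Further: 0% = growth equal to vehicle treated cultures.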 The settings on record: S. cerevisiae cln2 rad14 strain, active compounds read high. The essentials:
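Growth inhibition, relative to vehicle-treated controls, is the read-out. The test organism is a yeast strain with defined genetic alterations, cln2 rad14.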

A short description of assay [5]: NCI Yeast Anticancer Drug Screen. Data for the bub3 strain (AID 167). The conditions noted are these: S. cerevisiae bub3 mutant strain, active compounds read high. In outline: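 Whole-cell yeast assay. The mutant strain was incubated with compounds, and growth inhibition was determined by comparison with vehicle-treated cells.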
Assay [6] can be described thus: NCI Yeast Anticancer Drug Screen. Data for the mlh1 rad18 strain (AID 175). The settings on record: S. cerevisiae mlh1 rad18 strain growth inhibition, active compounds read high. The essentials:
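Cells of a genetically altered yeast strain, deficient in DNA damage repair, were treated with compound. Their growth was then compared with that of vehicle-treated cultures to give inhibition.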

Setting [7] is: at 5.0 µM (retest, dose inferred, filed as 0.5).
[8] abbreviates: at 50.0 µM (retest, dose inferred, filed as 5.0).

Consider `Oc1c(Cl)cc(Cl)c2cccnc12`, for which the growth inhibition in assay [1] (setting [7]) is 56%; in assay [1] (setting [8]), 96% (active); in assay [1] (at 50.0 µM), 98.8% (active); in assay [2] (setting [7]), 31%; in assay [2] (setting [8]), 98% (active); in assay [2] (at 50.0 µM) it was 99.2% (active). Also, the growth inhibition was 21% in assay [3] (setting [7]); 99% (active) in assay [3] (setting [8]); 97.7% (active) in assay [3] (at 50.0 µM); 27% in assay [4] (setting [7]); 98% (active) in assay [4] (setting [8]); 98.2% (active) in assay [4] (at 50.0 µM). The growth inhibition in assay [5] (setting [7]) is 64%; in assay [5] (setting [8]), 97% (active); in assay [5] (at 50.0 µM) it was 98.5% (active); in assay [6] (setting [7]), 43%; in assay [6] (setting [8]), 98% (active); in assay [6] (at 50.0 µM), 99% (active).

For the compound `CCCC(=O)NC1=C(Cl)C(=O)c2ccccc2C1=O`, the growth inhibition was 100% (active) in assay [1] (setting [7]); 99% (active) in assay [1] (setting [8]); 91.8% (active) in assay [1] (at 50.0 µM); 100% (active) in assay [2] (setting [7]); 100% (active) in assay [2] (setting [8]); 92.5% (active) in assay [2] (at 50.0 µM). The growth inhibition in assay [3] (setting [7]) is 100% (active); in assay [3] (setting [8]) it was 100% (active); in assay [3] (at 50.0 µM), 92.5% (active); in assay [4] (setting [7]), 90% (active); in assay [4] (setting [8]), 99% (active); in assay [4] (at 50.0 µM) it was 91.5% (active). In addition, the growth inhibition is 100% (active) in assay [5] (setting [7]); 99% (active) in assay [5] (setting [8]); 89.7% (active) in assay [5] (at 50.0 µM); 101% (active) in assay [6] (setting [7]); 99% (active) in assay [6] (setting [8]); 87.5% (active) in assay [6] (at 50.0 µM).

On to `N#CCC1CC(=O)c2[nH]c3ccccc3c2C1` (configuration not stated), for which the growth inhibition is -157% in assay [1] (setting [7]); -137% in assay [1] (setting [8]); 8.85% in assay [1] (at 50.0 µM); -49% in assay [2] (setting [7]); -54% in assay [2] (setting [8]); 7.7% in assay [2] (at 50.0 µM). Also, the growth inhibition in assay [3] (setting [7]) was -64%; in assay [3] (setting [8]), -63%; in assay [3] (at 50.0 µM), 10%; in assay [4] (setting [7]), -54%; in assay [4] (setting [8]) it was -74%; in assay [4] (at 50.0 µM), 28%. Moreover, the growth inhibition in assay [5] (setting [7]) is -62%; in assay [5] (setting [8]) it was -70%; in assay [5] (at 50.0 µM) it was -15.9%; in assay [6] (setting [7]), -123%; in assay [6] (setting [8]), -121%; in assay [6] (at 50.0 µM), 10.4%.

Regarding `CC1=NN(c2nc(N)nc(C(C)Sc3cc(Cl)c(C)cc3S(N)(=O)=O)n2)C(C)(C)C1` (configuration not stated), the growth inhibition in assay [1] (setting [7]) was 4%; in assay [1] (setting [8]), 18%; in assay [1] (at 50.0 µM), -51%; in assay [2] (setting [7]), -1%; in assay [2] (setting [8]), -24%; in assay [2] (at 50.0 µM), -25.8%. In addition, the growth inhibition is 8% in assay [3] (setting [7]); 1% in assay [3] (setting [8]); -10.6% in assay [3] (at 50.0 µM); 29% in assay [4] (setting [7]); -6% in assay [4] (setting [8]); 40.9% in assay [4] (at 50.0 µM). Also, the growth inhibition in assay [5] (setting [7]) was 41%; in assay [5] (setting [8]), 26%; in assay [5] (at 50.0 µM) it was -17.1%; in assay [6] (setting [7]), -6%; in assay [6] (setting [8]) it was 0%; in assay [6] (at 50.0 µM), 2.9%.

`Cc1ccc(N=C=C(c2ccccc2)c2ccccc2)cc1`: the growth inhibition in assay [1] (setting [7]) was 12%; in assay [1] (setting [8]), 46%; in assay [1] (at 50.0 µM), 67.5%; in assay [2] (setting [7]) it was 26%; in assay [2] (setting [8]), 39%; in assay [2] (at 50.0 µM), 59.3%. In addition, the growth inhibition in assay [3] (setting [7]) was 17%; in assay [3] (setting [8]), 70% (active); in assay [3] (at 50.0 µM), 65.8%; in assay [4] (setting [7]), 9%; in assay [4] (setting [8]) it was 35%; in assay [4] (at 50.0 µM) it was 48%. For the same compound, the growth inhibition in assay [5] (setting [7]) was 28%; in assay [5] (setting [8]), 58%; in assay [5] (at 50.0 µM), 67.2%; in assay [6] (setting [7]), 30%; in assay [6] (setting [8]), 77% (active); in assay [6] (at 50.0 µM) it was 71.2% (active).

With `CCN(CC)Cc1c(-c2ccccc2)oc(-c2ccccc2)c1CN(CC)CC`, the growth inhibition in assay [1] (setting [7]) is -15%; in assay [1] (setting [8]) it was 33%; in assay [1] (at 50.0 µM), 64.7%; in assay [2] (setting [7]) it was 1%; in assay [2] (setting [8]), 2%; in assay [2] (at 50.0 µM), -0.45%. Also, the growth inhibition in assay [3] (setting [7]) was -15%; in assay [3] (setting [8]), 33%; in assay [3] (at 50.0 µM), -5.75%; in assay [4] (setting [7]), -2%; in assay [4] (setting [8]), -1%; in assay [4] (at 50.0 µM), -9.8%. For the same compound, the growth inhibition was 1% in assay [5] (setting [7]); 8% in assay [5] (setting [8]); 36.4% in assay [5] (at 50.0 µM); 2% in assay [6] (setting [7]); 32% in assay [6] (setting [8]); 67.4% in assay [6] (at 50.0 µM).

As for `CCCCC(CC(=O)O)c1ccc(Cl)cc1` (configuration not stated), the growth inhibition in assay [1] (setting [7]) was -146%; in assay [1] (setting [8]), -7%; in assay [1] (at 50.0 µM) it was 57.5%; in assay [2] (setting [7]) it was -43%; in assay [2] (setting [8]) it was 17%; in assay [2] (at 50.0 µM), 60.7%. The growth inhibition in assay [3] (setting [7]) is -58%; in assay [3] (setting [8]), 5%; in assay [3] (at 50.0 µM), 40.6%; in assay [4] (setting [7]), -63%; in assay [4] (setting [8]), 37%; in assay [4] (at 50.0 µM), 70% (active). In addition, the growth inhibition in assay [5] (setting [7]) was -61%; in assay [5] (setting [8]), 28%; in assay [5] (at 50.0 µM) it was 54.6%; in assay [6] (setting [7]) it was -133%; in assay [6] (setting [8]), 13%; in assay [6] (at 50.0 µM), 66%.

Consider `CCOC(=O)/C(=C/c1ccc2ccccc2c1)P(=O)(OCC)OCC`, for which the growth inhibition was -17% in assay [1] (setting [7]); -15% in assay [1] (setting [8]); 76.6% (active) in assay [1] (at 50.0 µM); 6% in assay [2] (setting [7]); -13% in assay [2] (setting [8]); 69.2% in assay [2] (at 50.0 µM). In addition, the growth inhibition in assay [3] (setting [7]) is -6%; in assay [3] (setting [8]), -5%; in assay [3] (at 50.0 µM), 66.8%; in assay [4] (setting [7]), 10%; in assay [4] (setting [8]), 19%; in assay [4] (at 50.0 µM), 71.1% (active). Besides, the growth inhibition in assay [5] (setting [7]) is 16%; in assay [5] (setting [8]), 9%; in assay [5] (at 50.0 µM), 75.5% (active); in assay [6] (setting [7]), -18%; in assay [6] (setting [8]) it was -7%; in assay [6] (at 50.0 µM), 58%.

As for `O=C1C(=O)N(c2cc(Cl)ccc2Cl)C(=O)C(=O)C1c1nc2ccccc2o1`, the growth inhibition in assay [1] (setting [7]) is 4%; in assay [1] (setting [8]) it was 4%; in assay [1] (at 50.0 µM) it was 53.2%; in assay [2] (setting [7]) it was 15%; in assay [2] (setting [8]), 15%; in assay [2] (at 50.0 µM) it was 37.9%. Further, the growth inhibition in assay [3] (setting [7]) was 22%; in assay [3] (setting [8]), 22%; in assay [3] (at 50.0 µM), 36.8%; in assay [4] (setting [7]) it was 10%; in assay [4] (setting [8]), 10%; in assay [4] (at 50.0 µM), 81.2% (active). Besides, the growth inhibition is 2% in assay [5] (setting [7]); 2% in assay [5] (setting [8]); 57.1% in assay [5] (at 50.0 µM); 12% in assay [6] (setting [7]); 12% in assay [6] (setting [8]); 31.9% in assay [6] (at 50.0 µM).
